Source: PubChem (National Center for Advancing Translational Sciences (NCATS))
This is a sample that favours compounds with a hit; in the whole collection about 19% have one here.
TDP1 cell CPT = DT40-hTDP1 cell growth loss with CPT. chicken DT40 Tdp1-/-;hTDP1 cells + 20 nM CPT, ATP luminescence, 48 h. Potency, µM (highest dose often 46.2 µM), inactives show at the highest dose activity change, negative = growth inhibition, actives largely listed as inhibitors. 12% of 420,000 active. AID 686979; also: nearly all actives have a fitted effect of over 55% in size
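Cell growth measured by CellTiter-Glo luminescence after a minimum 48 h, 37 C compound exposure with 20 nM CPT in Tdp1-knockout DT40 cells stably expressing hTDP1, seeded 400/well; qHTS titration format.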
KB-V1 cytotox = KB-V1 MDR subline cytotoxicity | KB-V1 MDR cells viability, CellTiter-Glo, 72 h | AID 1347076 | Potency, µM (titrated, usually from 46.1 µM), most hits filed as cytotoxic | 3.4% of 400,000 active; also: nearly all actives have a fitted effect of over 60% in size
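Cytotoxicity toward P-gp-expressing KB-V1 cells was determined as loss of CellTiter-Glo luminescence after 72 h at 37 degrees C. Compounds were tested in quantitative HTS format across a concentration range, with curves fitted to normalized data.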
HT1080-NT tox = kills 2HG-producing HT-1080-NT fibrosarcoma cells | 1.6% of 360,000 active | AID 686970 | Potency, µM (top dose mostly 46.1 µM), for inactives: at the top dose activity, negative = less viability, hits mostly cytotoxic | HT-1080-NT fibrosarcoma viability, CellTiter-Glo ATP luminescence, 48 h;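 also: NT is the 2HG producing partner of a matched IDH1 knockdown line; 0% = DMSO-treated cells and -100% = media-only wells without cells; nearly all actives have a fitted effect of over 55% in size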
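HT-1080-NT; 750 cells/well; 5% FBS RPMI; 48 h compound, 37 degrees C; CellTiter-Glo luminescence; curve fitting and curve-class assignment.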
DT40 TDP1 no CPT = qHTS for Inhibitors of human tyrosyl-DNA phosphodiesterase 1 (TDP1): qHTS in cells in absence of CPT. DT40 Tdp1-/- hTDP1 cells, no CPT, ATP luminescence, 48 h. Potency, µM (top dose mostly 46.2 µM), inactives show top-dose activity change, negative = growth inhibition, actives largely listed as inhibitors. 15% of 420,000 active. AID 686978, 2013; also: nearly all actives have a fitted effect of over 55% in size
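Luminescent ATP content (CellTiter-Glo) served as the growth readout. Knockout chicken DT40 cells expressing human TDP1 were exposed to compounds without camptothecin for a minimum 48 hr at 37 °C.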
HT1080 IDH1KD tx = kills HT-1080 cells with IDH1 knockdown; Potency, µM (series often up to 46.1 µM), without a hit: at the top dose activity, negative = toxicity, most hits filed as cytotoxic; 2% of 360,000 active; HT-1080 IDH1 knockdown viability, ATP luminescence, 48 h;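 also: 0% = DMSO wells and -100% = cell-free medium wells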
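% activity derives from luminescence (CellTiter-Glo), normalised to DMSO and no-cell wells. HT-1080-IDH1KD cells, 750/well, had 48 h compound exposure at 37 °C.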
KB-3-1 tox = KB-3-1 parental cell cytotoxicity; Potency, µM (titrated, usually from 46.1 µM), hits mostly cytotoxic; KB-3-1 viability, CellTiter-Glo ATP luminescence, 72 h; 1.4% of 400,000 active; AID 1347075; also: nearly all actives have a fitted effect of over 60% in size
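KB-3-1 parental drug-naive adenocarcinoma cells in DMEM/10% FBS, incubated 72 h at 37 C with pin-transferred compounds across a concentration series. Viability by CellTiter-Glo luminescence; concentration-response curves fitted after normalization.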
Active calls of the source: *. Calls follow the shape of the dose curve; as a rule, active = well fitted curve in the direction sought with a large enough effect; inconclusive = small, poorly fitted or top-dose-only effect, or another doubt; inactive = no such curve, though single readings can be large; an effect the other way counts as inactive or inconclusive. Unless noted, % is scaled to controls: 0 for no effect and ±100 for the full control effect; potency is read from the fitted curve at half-maximal effect.

Results for O=C(NCc1ccccc1)C1=C[C@@H](c2coc3ccccc3c2=O)C[C@@H](OCc2ccc(CO)cc2)O1 ?
TDP1 cell CPT: 10µM*; KB-V1 cytotox: inactive; HT1080-NT tox: -16%; DT40 TDP1 no CPT: 9.2µM*; HT1080 IDH1KD tx: -16%; KB-3-1 tox: inconclusive

What do the screens show for `Cc1ccc2oc(-c3cc(NC(=O)CC(C)C)ccc3Cl)nc2c1`?
TDP1 cell CPT: 10µM*; KB-V1 cytotox: inactive; DT40 TDP1 no CPT: 12µM*; KB-3-1 tox: inactive

How did Fc1cccc(NC(=S)NC2CCCCCCC2)c1 do in these assays?
TDP1 cell CPT: 23µM*; KB-V1 cytotox: inactive; HT1080-NT tox: -7%; DT40 TDP1 no CPT: inconclusive; HT1080 IDH1KD tx: -3%; KB-3-1 tox: inactive

How did CC(=O)c1ccc(Nc2cc(C)nc3ccccc23)cc1 do in these assays?
TDP1 cell CPT: 12µM*; KB-V1 cytotox: inconclusive; HT1080-NT tox: inconclusive; DT40 TDP1 no CPT: 13µM*; HT1080 IDH1KD tx: 12µM*; KB-3-1 tox: inconclusive

How did COc1ccc(C(=O)Nc2ccc3ccccc3c2)cc1 do in these assays?
TDP1 cell CPT: 4%; KB-V1 cytotox: inactive; HT1080-NT tox: -1%; DT40 TDP1 no CPT: 3%; HT1080 IDH1KD tx: -6%; KB-3-1 tox: inactive

Results for CCOC(=O)c1cc(CC)sc1NC(=O)COC(=O)c1cc[n+]([O-])cc1 ?
TDP1 cell CPT: 5%; KB-V1 cytotox: inactive; HT1080-NT tox: 1%; DT40 TDP1 no CPT: 7%; HT1080 IDH1KD tx: -1%; KB-3-1 tox: inconclusive

How did Cn1c(=O)c2c(nc(CCc3ccccc3)n2C)n(C)c1=O do in these assays?
TDP1 cell CPT: -27%; KB-V1 cytotox: inactive; HT1080-NT tox: 29%; DT40 TDP1 no CPT: -19%; HT1080 IDH1KD tx: 5%; KB-3-1 tox: inactive

What do the screens show for `CCCc1cc(=O)oc2cc(OCC(=O)Nc3ccc4c(c3)OCCO4)ccc12`?
TDP1 cell CPT: 3%; KB-V1 cytotox: inactive; HT1080-NT tox: 10%; DT40 TDP1 no CPT: -13%; HT1080 IDH1KD tx: 1%; KB-3-1 tox: inactive

What do the screens show for `Cc1c(-c2cccc(Cl)c2)nc2ccccc2c1C(=O)OC/C(O)=C(\C#N)c1nc2ccccc2[nH]1`?
TDP1 cell CPT: 15µM*; KB-V1 cytotox: inactive; HT1080-NT tox: 1%; DT40 TDP1 no CPT: 21µM*; HT1080 IDH1KD tx: 2%; KB-3-1 tox: inconclusive

What do the screens show for `O=C(Nc1c(C(=O)N2CCN(c3ccccc3)CC2)oc2ccccc12)c1ccc(Br)o1`?
TDP1 cell CPT: 23µM*; KB-V1 cytotox: inactive; DT40 TDP1 no CPT: 21µM*; KB-3-1 tox: inactive

What do the screens show for `C=CCN=C1NN=C(c2cc(C)n(CCOC)c2C)CS1`?
TDP1 cell CPT: -7%; KB-V1 cytotox: inactive; HT1080-NT tox: 9%; DT40 TDP1 no CPT: -2%; HT1080 IDH1KD tx: 8%; KB-3-1 tox: inactive

What do the screens show for `Cc1cc(C)c(C#N)c(Sc2nc(C)c([N+](=O)[O-])c(C)c2C#N)n1`?
TDP1 cell CPT: 3.7µM*; KB-V1 cytotox: inactive; HT1080-NT tox: 16µM*; DT40 TDP1 no CPT: 5.8µM*; HT1080 IDH1KD tx: 4.6µM*; KB-3-1 tox: inconclusive

What do the screens show for `COc1cccc(NC(=O)CSc2nnc(-c3cc(C)[nH]n3)n2N)c1`?
TDP1 cell CPT: -4%; KB-V1 cytotox: inactive; HT1080-NT tox: 7%; DT40 TDP1 no CPT: 3%; HT1080 IDH1KD tx: 0%; KB-3-1 tox: inactive

Results for CCN1CCN(c2ncnc3scc(-c4ccc(C)cc4)c23)CC1 ?
TDP1 cell CPT: inconclusive; KB-V1 cytotox: inactive; HT1080-NT tox: -11%; DT40 TDP1 no CPT: inconclusive; HT1080 IDH1KD tx: -4%; KB-3-1 tox: inactive

How did CC(C)C[C@H]1CN([C@@H](Cc2ccc(O)cc2)CN2CCC[C@H]2CN2C(=O)C(=O)NC[C@@H]2Cc2ccccc2)C(=O)C(=O)N1CC1CCCCCC1 do in these assays?
TDP1 cell CPT: inconclusive; KB-V1 cytotox: inactive; HT1080-NT tox: -2%; DT40 TDP1 no CPT: inconclusive; HT1080 IDH1KD tx: -6%; KB-3-1 tox: inactive

Results for O=C(C[C@H]1C[C@@H]2c3cc(NC(=O)Nc4ccccc4F)ccc3O[C@@H]2[C@H](CO)O1)NCc1ccccn1 ?
TDP1 cell CPT: inconclusive; KB-V1 cytotox: inactive; HT1080-NT tox: -7%; DT40 TDP1 no CPT: 16µM*; HT1080 IDH1KD tx: 0%; KB-3-1 tox: inactive

How did Clc1ccc(SCc2cn3ccsc3n2)cc1 do in these assays?
TDP1 cell CPT: -29%; KB-V1 cytotox: inactive; HT1080-NT tox: 5%; DT40 TDP1 no CPT: -20%; HT1080 IDH1KD tx: -1%; KB-3-1 tox: inactive

Results for N#C/C(=C\c1coc2ccccc2c1=O)C(N)=S ?
TDP1 cell CPT: inconclusive; KB-V1 cytotox: inactive; HT1080-NT tox: -1%; DT40 TDP1 no CPT: 15µM*; HT1080 IDH1KD tx: -14%; KB-3-1 tox: inactive

What do the screens show for `Fc1ccc(/C=N/Nc2nccnc2Cl)cc1`?
TDP1 cell CPT: -27%; KB-V1 cytotox: inactive; HT1080-NT tox: inconclusive; DT40 TDP1 no CPT: -26%; HT1080 IDH1KD tx: inconclusive; KB-3-1 tox: inconclusive

What do the screens show for `CC(=O)c1c(N2CCCC2)[nH]c(-c2ccccc2)nc1=S`?
TDP1 cell CPT: inconclusive; KB-V1 cytotox: inconclusive; HT1080-NT tox: 5%; DT40 TDP1 no CPT: inconclusive; HT1080 IDH1KD tx: 3%; KB-3-1 tox: inactive

What do the screens show for `CN1CCN(C2CN(CCc3ccccc3)S(=O)(=O)C2)CC1` (centres undefined)?
TDP1 cell CPT: -16%; KB-V1 cytotox: inactive; HT1080-NT tox: -2%; DT40 TDP1 no CPT: -8%; HT1080 IDH1KD tx: 0%; KB-3-1 tox: inactive
